The record followed here is PubChem BioAssay (NCI).

This is part of a sample that, as a whole, favours compounds with a hit. Of some 83,000 tested, about 20% had one in any assay.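 Cells were grown in 96-well plates and exposed to the test compound at a single concentration for 48 hours; results are reported as percent growth, with values below 10 considered active.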 The source made the active and inactive calls.

For the experiment, the system named is NCI-H322M lung. Briefly: NCI-60 one-dose screen, 48 h (100 = growth as untreated, 0 = no growth, -100 = all killed). To be noted: 10 µM unless noted. Here is the method:
Growth inhibition of the NCI-H322M human Non-Small Cell Lung tumor cell line is measured as a screen for anti-cancer activity. Cells are grown in 96 well plates and exposed to the test compound for 48 hours. Compounds are tested at a single concentration, which is 10^-5 M for most compounds. The reported endpoint is percent growth (GI% or GIPRCNT), where numbers from 0 - 100% represent growth inhibition, and numbers from -100% - 0 represent cell death. For example, a value of 40 represents 60% growth inhibition. A value of 0 means no net growth occurred over the course of the experiment. A value of -40 indicates 40% of cells at the beginning of the experiment died by the end of the experiment. A value of -100 means all cells are dead at the end of the experiment.
NCI-60 Human Tumor Cell Lines Screen was performed using the standard one-dose NCI protocol, which is described in more detail at https://dtp.cancer.gov/discovery_development/nci-60/default.htm.
Compounds with GIPRCNT values below 10 were considered active. Activity score was based on GIPRCNT using the following formula: […]
Score is 0 for GIPRCNT values of 100 or above, 50 for GIPRCNT values of 0, and 100 for GIPRCNT values of -100.
As for `Cc1nc2ccccc2n1CC1C(=O)NC(=O)NC1=O`, the growth is 95.5% (inactive). For `CCC(C)(c1cc(C(C)(C)C)c(O)c(C(C)(C)C)c1)c1cc(C(C)(C)C)c(O)c(C(C)(C)C)c1`, the growth is 98% (inactive). For `CC1=NN(c2ccc(S(=O)(=O)O)cc2)C(=O)C1N=Nc1ccc(-c2ccc(N=Nc3ccc(OS(=O)(=O)c4ccc(C)cc4)cc3)c(S(=O)(=O)O)c2)cc1` (stereo not given), the growth is 93.4% (inactive).

For the compound `CC1=C([Se]CC(OC(=O)[C@@H](CSSC(C)(C)C)NC(=O)OC(C)(C)C)C(=O)NC(C)(C)C)C(=O)c2ccccc2C1=O` (stereo not given in full), the growth is -73.6% (active). For the compound `CSc1ncccc1C(=O)OCC(=O)Nc1oc(C)c2c(C)n[nH]c(=O)c12`, the growth is 104% (inactive). Take `CCOC(=O)c1nc(Nc2ccc(C(C)=O)cc2)sc1C`: the growth was 96.2% (inactive). Turning to `NCCNc1nc2ccccc2c2c(=O)c3cccc(F)c3sc12`, the growth was 64.7% (inactive).

Turning to `O=C(N/N=C/[C@H](O)[C@H](O)[C@H](O)CO)c1ccc(NC(=O)c2cccnc2)cc1`, the growth was 105% (inactive). `Cc1ccc(S(=O)(=O)N/N=C/C2(c3ccccc3)CC2)cc1`: the growth was 111% (inactive). As for `COc1cc(CNS(=O)(=O)c2ccc(C)cc2)ccc1OCc1cn(-c2ccccc2)nn1`, the growth was 92.8% (inactive).

For `CC1(C)C2CC1C1(/C=N\Nc3ccccc3)C(C2)C(C#N)(C#N)C1(C#N)C#N` (stereo not given), the growth is 80.4% (inactive). In the case of `CCOC(=O)c1sc2ncc(-c3ccc(OC)cc3)n2c1C` it was 97.3% (inactive). In the case of `O=C(N/N=C/c1c(Cl)cccc1Cl)c1ccc(C(F)(F)F)nc1Nc1cccc(C(F)(F)F)c1` it was 1.62% (active). Regarding `NCCCNc1nc2ccc(Cl)cc2c2c(=O)c3cc(F)ccc3sc12`, the growth is 74.9% (inactive). Turning to `CC(=O)N1CCN(c2ccc(OCC3CO[C@](Cn4ccnc4)(c4ccc(Cl)cc4Cl)O3)cc2)CC1` (stereo not given in full), the growth was 93.6% (inactive). As to `NCCCNc1nc2ccccc2c2c(=O)c3cc(OC(F)(F)F)ccc3sc12`, the growth was 49.1% (inactive). Consider `CCCCCCCCCCCCCCCCCCOc1ccccc1CCCOP(=O)(O)OCC[N+](C)(C)C`, for which the growth was 113% (inactive). `NCCCNc1nc2ccccc2c2c(=O)c3cc(F)cc(F)c3sc12`: the growth was 84.5% (inactive). As to `CCCC1CCC(O)(C(C)(O)C(=O)NC2C(=O)N3NCCCC3C(=O)N(O)C(C)C(=O)N3NCCCC3C(=O)N3NCC(O)CC3C(=O)NC(C)C(=O)OC2C(C)C)OC1CC` (stereo not given), the growth is -90.8% (active).

Take `CS(=O)(=O)Nc1cc(-c2ccc3ncnc(Nc4cccc(Cl)c4F)c3c2)cnc1Cl`: the growth is 47.2% (inactive). In the case of `COc1ccc(/C=C/c2c(C(=O)/C=C/c3ccc(Cl)cc3)c(C)nc3ccccc23)cc1` it was 68.6% (inactive); in that of `Cc1cccc2c1S/C(=C/c1ccc([N+](=O)[O-])cc1)C2=O`, 96.3% (inactive); in that of `Brc1ccc2[nH]cc(-c3nc(-c4c[nH]c5ccncc45)cs3)c2c1`, -18.6% (active). In the case of `CCc1ccc2nc(NC(=O)Cc3csc(NC(=O)c4ccco4)n3)sc2c1`, the growth was 81.5% (inactive). For `COC1=C(C)C(=O)c2c(c(CCCl)c3n2CCC3O)C1=O` (stereo not given) the value was -4.2% (active). `COc1cc2oc(-c3ccc(O)cc3)cc(=O)c2c(O)c1-c1c(OC)cc(O)c2c(=O)cc(-c3ccc(O)cc3)oc12`: the growth was 28.8% (inactive).

For `CCOC(=O)c1c(C)oc2ncnc(N3CCN(C(=O)COc4ccc(C(C)(C)C)cc4)CC3)c12`, the growth was 88.8% (inactive).

As to `COc1ccc2nc(NC(=O)c3cccnc3Nc3ccc(S(N)(=O)=O)cc3)sc2c1`, the growth is 89.8% (inactive). With `COc1ccc(/C=C2\Oc3cc(OCCN4CCC(Cc5ccccc5)CC4)ccc3C2=O)cc1OC`, the growth was 96.2% (inactive). In the case of `COc1ccc(OC)c(/C=C/c2nnc(Nc3ccccc3)o2)c1`, the growth is 99.6% (inactive). In the case of `Cc1ccc2nc(NC(=O)CSc3nc(Cl)c(C#N)c(-c4ccccc4)n3)sc2c1` it was 101% (inactive); in that of `O=c1c2cc(F)cc(Cl)c2sc2c(NCCCNCCO)nc3ccccc3c12`, 89.8% (inactive). In the case of `COc1cc(/C=C/C(=O)/C=C/c2cc(OC)c3c(c2OC)OCO3)c(OC)c2c1OCO2` it was 56.8% (inactive); in that of `COc1cc(/C=C/c2ccccc2)cc(OC)c1`, 114% (inactive); in that of `COc1cc(CCCO)c(OC)c(OC)c1OC`, 96.1% (inactive). `Cc1ccc(-c2nc(N3CCN(CC(=O)Nc4ccc(Cl)cc4)CC3)c3ccccc3n2)cc1`: the growth was 91.1% (inactive). With `NC1CCN(c2nc(Nc3cccc(C(F)(F)F)c3)c3c(=O)[nH]ccc3n2)CC1`, the growth was -12.7% (active). `Cc1ccc(C(=O)NCCNc2nccc(-c3c(-c4cccc(F)c4)nc4sccn34)n2)cc1`: the growth is 64.8% (inactive). With `COc1cc(Nc2nc(NCCN)nc3cc[nH]c(=O)c23)cc(OC)c1`, the growth is 83% (inactive).

As to `COc1c(N2CC3CCCN(C(C)=O)C3C2)c(F)cc2c(=O)c(C(=O)N[C@H]3C(O)[C@@H](O)C(CO)O[C@H]3O)cn(C3CC3)c12` (stereo not given in full), the growth was 106% (inactive).
